OvCa metastasis = blocks SKOV3ip1 adhesion and invasion in omental model | SKOV3ip1-GFP adhesion/invasion on 3D omental model, fluorescence | Potency, µM (top dose mostly 45.8 µM), inactives show at the highest dose activity change, negative = inhibition, hits mostly inhibitors | 46,000 tested, 0.1% active | AID 1963576;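 note: plate controls were DMSO wells for no effect and tomatine positive control wells for full effect; nearly all actives have a fitted effect of over 65% in size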
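qHTS, 4-pt dose (0.36-46 umol/L); SKOV3ip1-GFP, 1,200 cells/well, no FBS; primary omental fibroblast/mesothelial co-culture 48 h pre-grown; 2 h RT + 16 h 37 C; PBS wash, 4% PFA; GFP count 488/509 nm.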
PMP22 txn prim = PMP22 gene transcription modulation. Potency, µM (highest dose often 57.5 µM), without a hit: at the top dose activity change, negative = inhibition, actives largely listed as inhibitors. 43,000 tested, 2% active. S16 Pmp22-F2sN Schwann cells, FLuc/NLuc coincidence luminescence, 24 h; active = clear falling dose curves in both reporters; inconclusive = both reporters move, but less clearly or upward; inactive = either reporter flat; the % is the NLuc reporter signal
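Schwann cells carrying the coincidence reporter were exposed to library compounds for 24 h at 37C, then lysed and read for FLuc and, after quenching, NLuc luminescence on a CCD imager.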
S16 F2sN tox = S16 Schwann cell cytotoxicity | S16 Pmp22-F2sN Schwann cells (luciferase reporters placed in the Pmp22 gene) viability, CellTiter-Glo, 24 h | Potency, µM (top dose mostly 57.5 µM), for inactives: top-dose activity change, negative = cytotoxicity, actives largely listed as cytotoxic | 43,000 tested, 0.48% active; note: nearly all actives have a fitted effect of over 65% in size
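Rat S16 Schwann reporter line, 24 h treatment with library compounds delivered at 23 nL per well. Cell viability by CellTiter-Glo luminescence.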
p53null 32C tox = selectivity test: cytotoxicity in p53 null cells, permissive temperature; H1299-neo p53 null cells, ATP luminescence, 24 h, 32C; Potency, µM (series often up to 46.1 µM), without a hit: at the top dose activity change, negative = cytotoxicity, hits mostly cytotoxic; 55,000 tested, 0.62% active;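 note: 0% = DMSO only and -100% = full killing by 100 µM tamoxifen; nearly all actives have a fitted effect of over 55% in size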
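Cytotoxicity: H1299-neo (no p53), 32C, 24 h treatment. Concentrations up to 46 uM. Readout cellular ATP, luminescence. Normalization to DMSO basal and tamoxifen 100 uM maximal kill.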
mTORC1 inh = reduces mTORC1 signaling in Tsc2 and p53 null MEF cells; Tsc2-/- p53-/- MEF, phospho-rpS6 immunofluorescence/PI, 24 h; Potency, µM (top dose mostly 38.3 µM), for inactives: top-dose activity change, negative = inhibition, actives largely listed as inhibitors; 44,000 tested, 0.78% active; AID 493208;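 note: plate controls were DMSO for no effect and rapamycin for full effect; nearly all actives have a fitted effect of over 50% in size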
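Tsc2-/-, p53-/- MEFs (empty-vector stable line) in DMEM + 10% FBS were treated with compounds 24 h at 37 degree Celsius, fixed, and immunostained for phospho-rpS6 (Alexa-488) with propidium iodide counterstain. Laser-scanning cytometry gave % positive cells, normalized against 7.5 nM rapamycin and DMSO.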
p53null 39C tox = kills p53 null cells at the nonpermissive temperature | H1299 p53-null (neo) cells, 39C, ATPlite viability, 24 h | Potency, µM (top dose mostly 46.1 µM), without a hit: at the top dose activity, negative = cell killing, actives largely listed as cytotoxic | 55,000 tested, 0.97% active;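 note: 0% = DMSO only and -100% = full killing by 100 µM tamoxifen; nearly all actives have a fitted effect of over 50% in size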
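Cells seeded at 600/well, 37C overnight. Compound added (up to 46 uM), plates shifted to 39C for 24 hr. ATPlite added, luminescence read after 20 min at room temperature.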
Starred values were filed as active, the others as inactive; i = inactive; ? = inconclusive; . = no result given; [ ] = dose if it differs, or a comment. A selection: hits, their analogues and other compounds. The true share with any hit is near 3.1%. Unless noted, calls come from the whole dose curve; as a rule, active = well fitted curve in the direction sought with a large enough effect; inconclusive = small, poorly fitted or top-dose-only effect, or another doubt; inactive = no such curve, though single readings can be large; an effect the other way counts as inactive or inconclusive. Unless noted, % is set by controls: 0 for no effect and ±100 for the full control effect; potency is the fitted concentration of half-maximal effect.

SMILES	OvCa metastasis	PMP22 txn prim	S16 F2sN tox	p53null 32C tox	mTORC1 inh	p53null 39C tox
CC(=O)c1ccc(NC(=O)c2nc3ccccc3n(C)c2=O)cc1	-26%	-2%	-21%	2µM*	-7%	3%
Cc1cc(-c2ccc(S(=O)(=O)Nc3cccc(C)c3C)s2)on1	i	10µM*	?	-13%	?	?
Fc1cc(-c2cccc3ncc(-c4cnn(C5CCNCC5)c4)nc23)cc(F)c1CN1CCOCC1	-4%	.	.	.	.	.
COc1ccc(-n2nc(C(N)=O)c3c2C(=O)N(c2ccc(N4CCCCC4=O)cc2)CC3)cc1	-29%	.	.	.	.	.
C[C@@H]1[C@H](O)[C@@H](C)C=CC=CC=CC=CC=CC=CC=C[C@H](O[C@@H]2O[C@H](C)[C@H](O)[C@H](N)[C@@H]2O)C[C@@H]2O[C@](O)(C[C@@H](O)C[C@@H](O)[C@H](O)CC[C@@H](O)C[C@@H](O)CC(=O)O[C@H]1C)C[C@H](O)[C@@H]2C(=O)O	1%	.	.	.	.	.
CC(C)(C)[C@H](NC(=O)c1ccc(N)c(Cl)c1)C(=O)N1CCC[C@@H]1C(=O)N[C@H](C#N)CC(=O)O	12%[3.51 µM]	.	.	.	.	.
Cc1ccc(C(=O)Nc2nc3ccc(S(C)(=O)=O)cc3s2)o1	.	.	.	13µM*	.	10µM*
CC(C)CN(c1ccccc1)S(=O)(=O)c1nnc(NC(=O)c2ccco2)s1	9%	-28%	1%	?	-3%	2µM*
COc1ccc(OC)c2sc(N3CCN(C(=O)C(C)(C)C)CC3)nc12	5%	-49%	0%	13µM*	0%	11µM*
CCOc1ccc(C2=CC(c3cccc(Br)c3)n3c(nc4ccccc43)N2)cc1Cl (stereo unspecified)	1%	?	-20%	-1%	-7%	10%
COc1cc(CNC(=O)CCCCC=CC(C)C)ccc1O	-17%	.	.	.	.	.
CCc1ccc2nc(N3CCC(C(=O)NCCC(C)C)CC3)sc2c1	-4%	?	1%	?	0%	6.3µM*
O=C(NNC(=O)c1ccc(CNS(=O)(=O)c2ccc(F)c(Cl)c2)cc1)c1ccccc1	-1%	.	.	.	.	.
CO[C@@H](C(=O)N1Cc2[nH]nc(NC(=O)c3ccc(N4CCN(C)CC4)cc3)c2C1)c1ccccc1	13µM*	.	.	.	.	.
c1ccc(-c2nn3c(c2-c2ccnc4cc(OCCN5CCOCC5)ccc24)CCC3)nc1	23%	.	.	.	.	.
CCCN1CCN(CCCNC(=O)c2ccc3c(c2)sc2nc(-c4ccc(OCC)cc4)cn23)CC1	?	?	?	?	?	25µM*
COc1ccc(CNC(=O)c2nc(SC(C)C)ncc2Cl)cc1	i	-55%	-4%	2%	-7%	-6%
Cc1cccc(CS(=O)(=O)c2ncc(Cl)c(C(=O)NCc3ccccc3)n2)c1	-12%	?	20µM*	19%	18µM*	?
Cc1ccccc1Nc1c(-c2ccc(N3CCOCC3)cc2)nc2ccccn12	-6%	0%	-13%	1.6µM*	?	0.32µM*
CN(C)CCOc1ccc(-c2nc(-c3ccc4c(c3)CCC4=NO)c(-c3ccncc3)[nH]2)cc1	-4%	.	.	.	.	.
CC(C)c1ccc(Nc2c(-c3ccccc3O)nc3cnccn23)cc1	-11%	?	-9%	34%	-25%	25µM*
CCc1cccc(NC(=O)c2ccc3c(=O)n4nc(Nc5ccccc5OC)sc4nc3c2)c1	i	4.5µM*	?	-5%	-9%	?

Source: PubChem (National Center for Advancing Translational Sciences (NCATS))
